# Values of other authors as cited in PubChem BioAssay AID977611.
# About 3,900 (100%) of roughly 3,900 compounds were called active. Cut-off not given; nearly all actives show Kd up to about 4200 µM. So high a share suggests a set chosen from earlier hits. The list shows a part of the results. Starred links: 1 amine or outer side, 2 acyl side, 3 side chain; linkers in the order of their positions; H or OH if unused. *1 amine or outer side, *2 acyl side, *3 side chain or, on linkers, in order; H or OH if unused. Where a SMILES comes first, the peptide text is derived from it. Non-standard residues stand in square brackets, D forms with d. Square brackets hold non-standard residues; d marks the D form. Residues, ends and D or L forms follow the SMILES beside them. Peptide text beside a SMILES is read from it. [ ]: non-standard residue; d: D form. * marks the point of attachment. X1 = O=C([C@H](Cc1ccc(O[P+](O)(O)O)cc1)N[*:1])[*:2]; Orn(CH(NH2)2) = NC(N)NCCC[C@H](N)C(=O)O; AMC = Cc1cc(=O)oc2cc(N*)ccc12
# Test: PubChem AID 977611
# Conditions: PDB protein-ligand complexes, literature Kd
molecule,measurement,setting,value
CC(C)C[C@H](N)C(=O)NCC(=O)N[C@@H](CCCCN)C(=O)N[C@@H](CCCNC(N)N)C(=O)N[C@@H](CCCCN)C(=O)N[C@@H](CCCNC(N)N)C(=O)N[C@@H](Cc1cnc[nH]1)C(=O)O (H-LGK[Orn(CH(NH2)2)]K[Orn(CH(NH2)2)]H-OH),Kd,"protein: IMPORTIN SUBUNIT ALPHA, PDB entry 2ynr",1700 nM (active)
CC(=O)NCCCC[C@H](NC(=O)[C@H](CCCCN)NC(=O)[C@H](Cc1cnc[nH]1)NC(=O)[C@H](CCCNC(N)N)NC(C)=O)C(=O)Nc1ccc2c(C)cc(=O)oc2c1 (Ac-[Orn(CH(NH2)2)]HKK(Ac)-{AMC}),Kd,"protein: NAD-dependent protein deacetylase sirtuin-3, mitochondrial, PDB entry 4fz3",184000 nM (active)
CSCC[C@H](NC(=O)[C@H](CC(C)C)NC(=O)[C@H](CCCCN)NC(=O)[C@H](CCCCN)NC(=O)[C@H](Cc1cnc[nH]1)NC(=O)[C@H](CCCNC(N)N)NC(=O)[C@@H](N)CO)C(=O)N[C@@H](Cc1ccccc1)C(=O)N[C@@H](CCCCN)C(=O)O (H-S[Orn(CH(NH2)2)]HKKLMFK-OH),Kd,"protein: phospho-CDK2/cyclin A, PDB entry 1h26",2900 nM (active)
NC1=NC(=O)c2ccccc2C1,Kd,"protein: proCaspase-6, PDB entry 4n6g",3400 nM (active)
CN(C)C1=NC(=O)c2ccccc2C1,Kd,"protein: Caspase-6, PDB entry 4n7j",3400 nM (active)
CCCCCCCCCCCCCCCC(=O)OC[C@@H](CO[P+](O)(O)OC1[C@H](O)[C@H](O[P+](O)(O)O)C(O[P+](O)(O)O)[C@H](O[P+](O)(O)O)[C@H]1O)OC(=O)CCCCCCCCCCCCCCC (some centres undefined),Kd,"protein: Steroidogenic factor 1 SF-1, PDB entry 4qjr",80 nM (active)
CCCCCCCCCCCCCCCC(=O)OC[C@@H](CO[P+](O)(O)O[C@@H]1[C@H](O)[C@H](O)[C@@H](O[P+](O)(O)O)[C@H](O[P+](O)(O)O)[C@H]1O)OC(=O)CCCCCCCCCCCCCCC,Kd,"protein: Steroidogenic factor 1 SF-1, PDB entry 4qk4",250 nM (active)
H-ATPAWN-OH,Kd,"protein: mRNA-capping enzyme subunit beta Pct1, PDB entry 4pn1",680 nM (active)
H-GASDGSGWSSENNPW-OH,Kd,"protein: protein TolB, PDB entry 2ivz",920 nM (active)
H-NDWLLPSY-OH,Kd,"protein: Microtubule-associated protein 1 light chain 3 (C32I, C119S, C122S mutation), PDB entry 4eoy",326 nM (active)
H-ANSNNPDWDF-OH,Kd,"protein: Humanized KR127 Fab, PDB entry 2eh8",11 nM (active)
CC(C)C[C@H](NC(=O)[C@H](Cc1ccccc1)NC(=O)[C@@H]1CCCN1C(=O)[C@@H](NC(=O)[C@H](CC(C)C)NC(=O)[C@H](CO)NC(=O)[C@H](Cc1c[nH]cn1)NC(=O)[C@H](Cc1c[nH]c2ccccc12)NC(=O)[C@@H]1CCCN1C(=O)[C@H](Cc1ccccc1)NC(=O)[C@@H](N)C(C)C)C(C)C)C(=O)N[C@@H](C)C(=O)N1CCC[C@H]1C(=O)N[C@@H](CO)C(=O)N[C@@H](CCC(N)=O)C(=O)O (H-VFPWHSLVPFLAPSQ-OH),Kd,"protein: Ataxin-1, PDB entry 2m41",8000 nM (active)
H-DWDFLPP-NH2,Kd,"protein: Gamma-aminobutyric acid receptor-associated protein, PDB entry 3dow",11500 nM (active)
C=CCO[C@]1(C(=O)O)C[C@@H](O[C@]2(C(=O)O)C[C@@H](O)[C@@H](O)[C@@H]([C@H](O)CO[C@]3(C(=O)O)C[C@@H](O)[C@@H](O)[C@@H]([C@H](O)CO)O3)O2)[C@@H](O)[C@@H]([C@H](O)CO)O1,Kd,"protein: antigen binding fragment of mAb S25-26, PDB entry 4m7j",781 nM (active)
CC(C)[C@H](NC(=O)[C@H](CCC(=O)O)NC(=O)[C@@H](NC(=O)[C@@H](N)CC(=O)O)[C@@H](C)O)C(=O)N[C@@H](Cc1ccc(O)cc1)C(=O)N[C@@H](CCC(=O)O)C(=O)N[C@@H](CO)C(=O)N1CCC[C@H]1C(=O)N[C@@H](Cc1ccc(O[P+](O)(O)O)cc1)C(=O)N[C@@H](C)C(=O)N[C@@H](CC(=O)O)C(=O)N1CCC[C@H]1C(=O)N[C@@H](CCC(=O)O)C(=O)O (H-DTEVYESP[X1]ADPE-OH),Kd,"protein: Proto-oncogene vav, PDB entry 2mc1",71000 nM (active)
CC(=O)N[C@@H](CC(=O)O)C(=O)N[C@H](C(=O)N[C@@H](CCC(=O)O)C(=O)N[C@H](C(=O)N[C@@H](Cc1ccc(O[P+](O)(O)O)cc1)C(=O)N[C@@H](CCC(=O)O)C(=O)N[C@@H](CO)C(=O)N1CCC[C@H]1C(=O)N[C@@H](Cc1ccc(O[P+](O)(O)O)cc1)C(=O)N[C@@H](C)C(=O)N[C@@H](CC(=O)O)C(=O)N1CCC[C@H]1C(=O)N[C@@H](CCC(=O)O)C(N)=O)C(C)C)[C@@H](C)O (Ac-DTEV[X1]ESP[X1]ADPE-NH2),Kd,"protein: C-termainl SH2 domain from phospholipase C-gamma-1 comprising residues 663-759( PLC?), PDB entry 2fci",70 nM (active)
O=C(Nc1ccc(-c2nn[nH]n2)cc1Cc1ccccc1)c1cccc(CC2CCCCC2)n1,Kd,"protein: KSHV Protease, PDB entry 4p3h",1000 nM (active)
CN(C)c1cc[n+](Cc2ccc(-c3ccccc3)cc2)cc1,Kd,"protein: Human choline kinase a1, PDB entry 4cg9",620 nM (active)
CN(C)c1cc[n+](Cc2ccc(CCc3ccccc3)cc2)cc1,Kd,"protein: Human choline kinase a1, PDB entry 4cga",400 nM (active)
CN(C)c1cc[n+](Cc2ccc(-c3ccc(Cn4cnc(=N)c5[nH]cnc54)cc3)cc2)cc1,Kd,"protein: CHOLINE KINASE ALPHA, PDB entry 4br3",1900 nM (active)
CN(C)c1cc[n+](Cc2ccc(CCCCc3ccc(CN4C=CC(N(C)c5ccc(Cl)cc5)C=C4)cc3)cc2)cc1,Kd,"protein: Human choline kinase a1, PDB entry 4cg8",110 nM (active)
CC(=O)N[C@H]1[C@H](O[C@H]2[C@H](O)[C@@H](O)[C@H](O[C@H]3[C@H](O)[C@@H](CO)OC[C@@H]3NC(C)=O)O[C@@H]2C(=O)O)O[C@H](CO)[C@@H](O)[C@@H]1O[C@@H]1O[C@H](C(=O)O)[C@@H](O)[C@H](O)[C@H]1O,Kd,"protein: murine cd44 hyaluronan binding domain, PDB entry 4mrd",428000 nM (active)
CC(=O)N[C@@H]1[C@@H](O[C@H]2O[C@H](CO)[C@H](O[C@H]3O[C@H](CO[C@@H]4O[C@@H](C)[C@H](O)[C@@H](O)[C@H]4O)[C@@H](O)[C@H](O)[C@H]3O)[C@H](O[C@@H]3O[C@H](CO)[C@@H](O)[C@H](O)[C@H]3NC(C)=O)[C@H]2O)[C@H](O)[C@@H](CO[C@H]2O[C@H](CO)[C@@H](O)[C@H](O)[C@H]2O)O[C@H]1O,Kd,"protein: TAIL SPIKE PROTEIN(D339A mutant), PDB entry 2x6y",26000 nM (active)
same,Kd,"protein: TAIL SPIKE PROTEIN, PDB entry 2x85",129000 nM (active)
